The panel holds about 79,000 compounds, 15% with a hit somewhere; the sample as a whole holds those more often. No stated cut-off is given here; in the data, active means growth inhibition above about 70%; inactive means the rest.
Key:
[1] = NCI Yeast Anticancer Drug Screen. Data for the rad50 strain (AID 155);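 further: 0% = growth of vehicle-only cultures of the same strain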; settings: S. cerevisiae rad50 strain growth inhibition; at 50.0 µM; hits give high values
Procedure, shortened: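 A DNA repair-deficient yeast mutant serves as the test organism; compound-induced growth inhibition is calculated against vehicle-treated cells.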

[2] = NCI Yeast Anticancer Drug Screen. Data for the mec2-1 strain (AID 157); settings: S. cerevisiae mec2-1 strain, at 50.0 µM, hits give high values
Procedure, shortened: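 Strain: mec2-1 (DNA repair/cell cycle alteration). Compound exposure, then growth measured; inhibition expressed relative to vehicle.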

[3] = NCI Yeast Anticancer Drug Screen. Data for the sgs1 mgt1 strain (AID 161);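 further: 0% = growth of cultures given vehicle only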; settings: S. cerevisiae sgs1 mgt1 strain, at 50.0 µM, hits give high values
Procedure, shortened: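 Mutant yeast exposed to compound; growth scored against vehicle-only wells.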

[4] = NCI Yeast Anticancer Drug Screen. Data for the cln2 rad14 strain (AID 165);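 further: 0% = growth equal to vehicle treated cultures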; settings: S. cerevisiae cln2 rad14 strain, at 50.0 µM, hits give high values
Procedure, shortened: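 Compounds are applied to the cln2 rad14 yeast strain, and growth is then compared with that of vehicle-treated cultures to give inhibition.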

[5] = NCI Yeast Anticancer Drug Screen. Data for the bub3 strain (AID 167); settings: S. cerevisiae bub3 mutant strain, at 50.0 µM, hits give high values
Procedure, shortened: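 Inhibition values come from growth of compound-treated mutant yeast normalised to vehicle-treated controls.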

[6] = NCI Yeast Anticancer Drug Screen. Data for the mlh1 rad18 strain (AID 175); settings: S. cerevisiae mlh1 rad18 strain growth inhibition; at 50.0 µM; hits give high values
Procedure, shortened: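 Read-out is yeast growth inhibition, calculated against vehicle-only controls. The compound was applied to a strain engineered with DNA damage repair alterations.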

Measured: growth inhibition

O=S(=O)(O)ON=C1c2ccccc2-c2ccccc21
inactive: [1] 0.6% | [2] -10.7% | [3] 10.4% | [4] 10.4% | [5] 6.55% | [6] -13.6%

NC(=O)C1C2C=CC(O2)C1C(=O)O (configuration not stated)
inactive: [1] -26.6% | [2] -12.9% | [3] -10.3% | [4] -23.6% | [5] -1.9% | [6] 5.4%

Cc1nnc(N)s/c1=N/O
inactive: [1] 7.5% | [2] 4.6% | [3] 2.45% | [4] -5.55% | [5] 3.15% | [6] -11.6%

CN(C)c1ccc(/C=C(\NC(=O)c2ccccc2)C(=O)NC(CC(=O)O)C(=O)O)cc1 (configuration not stated)
inactive: [1] 10.2% | [2] 1.45% | [3] 17.9% | [4] 7% | [5] -0.25% | [6] -0.55%

CCCCn1cnc2ccc3[nH]c(C)nc3c2c1=O
inactive: [1] 29.4% | [2] -4.85% | [3] 34.1% | [4] -3.55% | [5] -6.35% | [6] 21.4%

CCSCCCSCCSCC
inactive: [1] 58.5% | [2] 46.5% | [3] 57.5% | [4] 43.7% | [5] 63.5% | [6] 56%

CC(Br)CCl (configuration not stated)
inactive: [1] 26.4% | [2] 17.1% | [3] 22.1% | [4] 2.1% | [5] 14.4% | [6] 39.2%

c1ccc(Cc2[nH]nc(-c3ccccc3)c2N=Nc2ccccc2)cc1
inactive: [1] 5.55% | [2] -34.9% | [3] 2.65% | [4] -16.4% | [5] 8.45% | [6] -6.1%

N=C(N)SCCSC(=N)N
inactive: [1] -13.5% | [2] -8.4% | [3] -30.6% | [4] 9.7% | [5] -16.4% | [6] 12.9%

C[Si](C)(C)C#CC(O)CS(=O)c1ccccc1 (configuration not stated)
inactive: [1] -19.5% | [2] -19.4% | [3] -13.3% | [4] -3.7% | [5] -6.45% | [6] -17.1%

N#CC(C(=O)O)C1(c2ccccc2)CCCCC1 (configuration not stated)
inactive: [1] -13% | [2] 4.95% | [3] -5.3% | [4] -16% | [5] 1.1% | [6] -3.45%

C=CCOC(=O)NC(CCC(N)=O)C(=O)O (configuration not stated)
inactive: [1] 19.7% | [2] 1.1% | [3] 14.7% | [4] 9.5% | [5] -1% | [6] 16.3%

CSc1ccc(NC(=O)C(Cl)Cl)cc1
inactive: [1] -3.35% | [2] 5.8% | [3] 5.1% | [4] 13% | [5] -15.3% | [6] 1.9%

Cc1ccc(-c2n[nH]c(=O)n2N2C(=O)C=CC2=O)cc1
inactive: [1] -9.05% | [2] -20.6% | [3] -26.3% | [4] -1.2% | [5] -15.4% | [6] -59.9%

CCCC1(CCC)CNC(=O)NC1
inactive: [1] 0.45% | [2] -3.9% | [3] -5.1% | [4] -11.1% | [5] 1.5% | [6] -10.8%

O=C(Nc1c[nH]c(=O)[nH]c1=O)Oc1ccccc1
inactive: [1] -5.65% | [2] -6.7% | [3] -4.8% | [4] -1% | [5] -50% | [6] 5.05%

COc1ccccc1NC(=O)CC(=O)n1nc(C)c(N=Nc2ccccc2F)c1C
inactive: [1] -41.6% | [2] 1.45% | [3] -28.2% | [4] 6.8% | [5] -31.9% | [6] -30.3%

CC1C(c2ccccc2)=C(c2ccccc2)C(c2ccccc2)=C(c2ccccc2)C1c1ccccc1 (configuration not stated)
inactive: [1] 27.6% | [2] -19.8% | [3] 2.6% | [4] -5.55% | [5] -1.2% | [6] -10.7%

[O-][n+]1cscc1-c1nc2ccccc2[nH]1
inactive: [1] 7.45% | [2] -13.2% | [3] -2.95% | [4] 10.2% | [5] -7.8% | [6] -7.5%

O=C1CCC(c2ccccc2)C(O)(C(=O)O)C1 (configuration not stated)
inactive: [1] 6.45% | [2] -8.1% | [3] -13.9% | [4] -5.1% | [5] -14.3% | [6] -24.9%

O=C(O)CC[C@H](NC(=O)c1ccc(-n2nc3ccc(O)cc3nc2=O)cc1)C(=O)O
inactive: [1] -6.65% | [2] -8.25% | [3] 11.9% | [4] 9.95% | [5] 33.8% | [6] 14.5%

CCOc1ccc2ccccc2c1
inactive: [1] -28.2% | [2] 0.7% | [3] 1.25% | [4] -49.5% | [5] -3.15% | [6] -19.7%

COC(=O)CCC(C)C1CCC2C3CCC4CC5CCC4(C)C3(O5)C(Br)C(Br)C12C (configuration not stated)
inactive: [1] -11.8% | [2] -48.1% | [3] -32.5% | [4] -33% | [5] -25.5% | [6] -4.8%

N#Cc1ccc(OCCSCCCCCCCCCCSCCOc2ccc(C#N)cc2)cc1
inactive: [1] -16.8% | [2] -20.9% | [3] -19.8% | [4] -6.05% | [5] -1% | [6] -15.8%

CC[C@]12CCCN3CCc4c(n(c5ccccc45)C(=O)C1)[C@@H]32
inactive: [1] -25.9% | [2] -23.2% | [3] -49.1% | [4] 29.4% | [5] -25.6% | [6] 31.1%

O=c1/c(=C/c2ccc(Cl)cc2)sc2nc(-c3ccccc3)nn12
inactive: [1] 0.85% | [2] 7.75% | [3] 8.8% | [4] -6.75% | [5] -12.8% | [6] 23.6%

CCCCCCCCCCCCCCCCOCC(O)CO (configuration not stated)
inactive: [1] -8.55% | [2] -29.2% | [3] 1.25% | [4] -5.65% | [5] -17.1% | [6] -56.9%

CC(=O)C1CN(C)CCC1=O (configuration not stated)
inactive: [1] -20% | [2] -4.55% | [3] -19.8% | [4] -11.2% | [5] -13.7% | [6] 16.9%

Cc1ccc(S(=O)(=O)OCC2CC=CCC2COS(=O)(=O)c2ccc(C)cc2)cc1 (configuration not stated)
inactive: [1] 5.4% | [2] -8.2% | [3] -9.75% | [4] -15.2% | [5] 6% | [6] 28.8%

Cc1c(C(=O)Nc2ccc(Cl)cc2)nc(N)nc1-c1cccc(Cl)c1
inactive: [1] -18.9% | [2] -8.85% | [3] 2.3% | [4] 1.1% | [5] -3.6% | [6] -8.7%

Cc1ccc(S(=O)(=O)OC2=C/C(=N\c3onc(C)c3C)c3ccccc3C2=O)cc1
inactive: [1] -41.6% | [2] -19.4% | [3] -27.9% | [4] -5.4% | [5] -15% | [6] -19.3%

OC(c1ccccc1)(c1ccccc1)C1CC1
inactive: [1] 6.2% | [2] -6.9% | [3] 1.6% | [4] 7% | [5] -19.2% | [6] 10.9%

Cc1ccc2ccccc2c1CC(=O)O
inactive: [1] 28.8% | [2] 36.6% | [3] 31.5% | [4] 31.7% | [5] 38.8% | [6] 39.2%

CC1=CC2=C(C(N)=O)C(=O)OC2(C)C(c2ccccc2)C1 (configuration not stated)
inactive: [1] -19.9% | [2] -6.75% | [3] 4.65% | [4] 7% | [5] 1.85% | [6] 5.7%

O=S(=O)(O)Cc1cccc2ccccc12
inactive: [1] 38% | [2] 6.7% | [3] 11.8% | [4] -17.6% | [5] -2.65% | [6] 22.6%

CCOC(=O)c1nc(C)oc1C(=O)OCC
inactive: [1] 0.85% | [2] -12.9% | [3] -14.6% | [4] -13.9% | [5] -7.3% | [6] -3.85%

CC1(C)OC2OC(COC(=O)c3ccc([N+](=O)[O-])cc3)C3OC(C)(C)OC3C2O1 (configuration not stated)
inactive: [1] -13.6% | [2] -8.45% | [3] -8.85% | [4] -28.1% | [5] 0.85% | [6] -25.4%

CC1=C(C(c2ccccc2)c2ccccc2)C(=O)c2ccccc2C1=O
inactive: [1] -3.35% | [2] -6.5% | [3] 1.45% | [4] 1.5% | [5] -31.8% | [6] -0.7%

COC(=O)c1ccccc1C1CN=NC12Cc1ccc3c(c1C2=O)CCC3 (configuration not stated)
inactive: [1] -0.85% | [2] -3.55% | [3] 1.75% | [4] -7.3% | [5] 7.1% | [6] 16.7%

O=C1NC(=O)c2ccccc2/C1=C/c1ccc2c(c1)OCO2
inactive: [1] -16.6% | [2] -8.25% | [3] -13.3% | [4] -32.5% | [5] -2.6% | [6] -26.6%

CCCCN1C(=O)CC2[C@@H]3CCc4cc(OC)ccc4C3CC[C@]2(C)C1=O (some centres not stated)
inactive: [1] 9.05% | [2] 11.6% | [3] 16.1% | [4] 26.6% | [5] 13.8% | [6] 14.4%

Fc1ccc(-c2nnc(-c3ccc4ccccc4c3)o2)cc1
inactive: [1] 18.1% | [2] -11.3% | [3] 21.4% | [4] 12.2% | [5] 35.8% | [6] -1.3%

— PubChem BioAssay (NCI)
